Rows were chosen to be rich in hits. Some 0.7% of all compounds tested hit in one or more screens of this group.
FadD28 FP inh: inhibitors of Mycobacterium tuberculosis FadD28 bisubstrate binding; FadD28 bisubstrate probe binding, fluorescence polarization; 360,000 tested, 0.22% active; inhibition, % at 12.5 µM; in the data active means inhibition above about 8.5%, passing the limit was not always enough
DUSP3 inh: inhibitors of human VHR1 phosphatase (DUSP3). inhibition, % at 13.3 µM. recombinant VHR phosphatase, pNPP absorbance. AID 1654. P51452. 290,000 tested, 0.52% active; in the data active means inhibition above about 50%
Target sequence (P51452 whole entry, looked up): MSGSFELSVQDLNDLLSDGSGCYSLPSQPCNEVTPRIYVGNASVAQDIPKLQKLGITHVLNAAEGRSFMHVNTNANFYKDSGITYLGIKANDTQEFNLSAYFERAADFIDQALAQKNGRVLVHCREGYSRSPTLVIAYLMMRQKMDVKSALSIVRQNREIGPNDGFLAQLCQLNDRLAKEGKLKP
Mtb hypoxia rep: inhibitors of hypoxia-regulated fluorescent reporter in Mycobacterium tuberculosis; M. tuberculosis hypoxia-regulated fluorescent reporter, fluorescence; fluorescence inhibition, % (concentration not given with the values); 300,000 tested, 0.1% active; in the data active means fluorescence inhibition mostly above about 23%, no sharp cut-off; inactive means mostly below about 17%
BioA inh: BioA (M. tuberculosis) enzyme inhibition; purified M. tuberculosis BioA enzyme, plate reader; inhibition, % at 9.99 µM; 360,000 tested, 0.096% active; in the data active means inhibition above about 40%
3CLpro inhibitor: SARS-CoV 3CLpro protease inhibition; P0C6X7; recombinant SARS-CoV 3CLpro, quenched FRET peptide cleavage; inhibition, % at 6 µM; 290,000 tested, 0.14% active; AID 1706; in the data active means inhibition above about 12%
Active calls of the source: *; nt = not tested or not shown.

SMILES	FadD28 FP inh	DUSP3 inh	Mtb hypoxia rep	BioA inh	3CLpro inhibitor
O=C(O)C1Nc2c(O)cc(Cl)c([N+](=O)[O-])c2C2C=CCC12 (centres undefined)	59.2*	88.8	18.4	nt	2.4
CSc1nc2ccccc2n1CC(=O)Nc1ccccc1	-3.2	27.4	10.6	-1.1	-6.2
CN(C)c1ccc(Cc2cc3c(O)ccc(O)c3cc(Cc3ccc(N(C)C)cc3)c2=O)cc1	11.1*	nt	nt	nt	nt
CC(C(=O)Nc1ccc2ccccc2c1)C1C[C@]1(C)C(NS(=O)(=O)c1ccc(-c2ccccc2)cc1)c1ccccc1 (some centres undefined)	nt	nt	19.5	nt	nt
C[C@]12CCC(=O)C=C1CCC1C2C(=O)C[C@]2(C)C(=O)CCC12 (some centres undefined)	nt	nt	-3.3	nt	nt
CCN(CC)CCOC(=O)c1ccc(NC(=O)C2(c3ccccc3)CCCC2)cc1	-1.1	54.4*	-0.6	1.9	-5.7
CCc1nonc1NC(=O)c1oc2ccccc2c1C	-4.2	50.2*	10.6	-1.2	0.1
O=C(Cn1c(/C=C/c2ccccc2)nc2ccccc21)Nc1ccc(F)cc1	-0.4	50.8*	15.9	nt	-4.4
O=C(N/N=C/c1cc([N+](=O)[O-])ccc1N1CCNCC1)c1ccc([N+](=O)[O-])cc1	0.7	52.1*	nt	-4.0	-5.1
COc1ccc(CNCc2cc3c(cc2[N+](=O)[O-])OCO3)cc1	-3.7	53.0*	-2.1	-2.0	-6.5
Nc1nnc(-c2cc3c(ccc4ccccc43)oc2=O)s1	nt	53.7*	-6.0	nt	-1.3
C=C(CO)CC1CC(O)[C@]2(C)OC3CC4OC5C[C@]6(C)O[C@]7(C)CCC8OC9C[C@]%10(C)OC%11C(C)=CC(=O)OC%11CC%10OC9CC(C)C8OC7CC6O[C@]5(C)CC=CC4OC3CC2O1 (some centres undefined)	nt	nt	-2.3	nt	nt
O=C(NC1CCCCC1)C1CCCN1S(=O)(=O)c1ccc(Cl)cc1 (centres undefined)	-1.3	53.3*	13.1	-1.5	-5.5
CC(C)(C)[S@@](=O)N1Cc2cc(C(=O)NCc3ccccc3F)nc(-c3cccc(-c4cccnc4)c3)c2[C@H]1CCO	nt	nt	nt	7.8	nt
CSc1ncc(Cl)c(C(=O)NCc2cccnc2)n1	0.3	52.0*	4.5	1.6	2.8
COc1ccc(-c2nnc(SCC(=O)Nc3ccc(C)cc3)n2C)cc1	-3.2	1.5	7.8	-0.3	0.9
CCCc1cc(=O)oc2c(C)c(OCC(=O)NCCCN3CCOCC3)ccc12	0.3	53.4*	5.3	-1.4	-6.9
CCc1cccc2c(C(=O)CN3C(=O)NC(C)(c4cccc5ccccc45)C3=O)c[nH]c12 (centres undefined)	19.4*	21.9	1.3	nt	6.3
O=C(NCc1ccco1)Nc1ccc([N+](=O)[O-])cc1	-0.6	-7.7	-6.9	-0.8	0.7
CN1CCN(CCCNC(=O)c2ccc(NC(=O)C3=CSCCO3)cc2)CC1	-0.7	10.7	-1.3	5.7	0.7
O=C(NCc1ccccc1F)Nc1ccc([N+](=O)[O-])cc1	-4.0	56.4*	-2.8	nt	5.8
COc1ccc(C2CC(=O)Oc3c(C(C)C)ccc(C)c32)cc1 (centres undefined)	8.8*	nt	-0.5	0.5	nt
NC(=O)C1(NC(=O)C2CC3(CC(c4cccc(NC(=O)C5CCC(=O)N5)c4)=NO3)CN2C(=O)Cc2ccc(Cl)cc2)CC1 (centres undefined)	nt	nt	5.0	nt	nt
O=C1C=C(c2cc(C(F)(F)F)cc(C(F)(F)F)c2)CC(c2ccc(Cl)cc2)C1 (centres undefined)	nt	nt	8.9	nt	nt
O=C(NCCCN1CCOCC1)c1ccc2c(c1)N(Cc1ccccc1)C(=O)c1ccccc1S2=O (centres undefined)	-2.1	59.8*	-17.1	-1.2	-2.0
SMILES	FadD28 FP inh	DUSP3 inh	Mtb hypoxia rep	BioA inh	3CLpro inhibitor
COC(C(=O)N/N=C(\C)c1ccc(C)cc1)c1ccccc1 (centres undefined)	-0.9	51.5*	nt	2.0	0.3
CCn1cc(C(=O)NC2CC(C)(C)Cc3c2cnn3-c2cccc(F)c2)cn1 (centres undefined)	0.4	18.5	6.4	22.2	3.4
CN(C)c1ccc2nc3ccc(=[N+](C)C)cc-3sc2c1	1.8	10.8	99.4*	nt	-4.3
Cc1ccc(-c2n[nH]c(=O)c3ccccc23)cc1S(=O)(=O)NCCN1CCOCC1	-5.3	13.4	11.4	-1.0	5.8
CCc1cccc2c(C(=O)Cn3nnc(-c4ccc(OC)c(OC)c4)n3)c[nH]c12	73.0*	1.6	nt	-0.8	3.7
CC(C)(C)C1C=C(C(=O)N2CCN(Cc3ccccc3)CC2)OC(OCCCCO)C1 (centres undefined)	nt	nt	12.8	nt	nt
Cc1c(OCC(=O)NC2CC(C)(C)NC(C)(C)C2)ccc2c1oc(=O)c1ccccc12	-5.3	52.7*	5.2	-0.5	-8.1
C=CCN1C(=O)C(=Nn2cnnc2)c2ccccc21	nt	nt	6.4	nt	nt
Cc1ccnc(NC(=O)COC(=O)C23CC4CC(CC(C4)C2)C3)n1	-2.0	31.3	13.6	4.9	4.7
Cc1ccsc1C=NNc1nc(Cl)c(Cl)cc1Cl	nt	nt	13.7	nt	nt
CCC(C)NC(=O)N[C@@H](CCSC)C(=O)OC (some centres undefined)	-4.3	56.4*	10.8	-1.7	1.4

Bioassay records: PubChem BioAssay, several laboratories
